Source: PubChem BioAssay
Hits are enriched below; roughly 7.2% of the tested compounds scored in any of these assays.
Luciferase inh: Firefly luciferase inhibition profiling of diverse chemical library using quantitative high-throughput screening | Luciferin 4-monooxygenase (Photinus pyralis), P08659 | purified P. pyralis luciferase, luminescence, biochemical | Potency, µM (doses to about 115 µM), usual class: inhibitors | 76,000 tested, 2.5% active | AID 1347043, 2019; also: nearly all actives have a fitted effect of over 65% in size
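Luminescence read by CCD imaging after purified firefly luciferase (10nM final) was added to substrate buffer holding 10uM D-luciferin and 10uM ATP, pH 7.5, pre-dosed with compound.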
NPR1 antag: Natriuretic polypeptide receptor (hNpr1) antagonism - Primary qHTS; AID 1347048, 2019; 76,000 tested, 1.6% active; Atrial natriuretic peptide receptor 1 (Homo sapiens), P16066; HEK293 hNpr1 GloSensor cGMP, ANP-stimulated luminescence; Potency, µM (titrated, usually from 46.3 µM), for the others: at the highest dose activity change, negative = inhibition, hits mostly inhibitors; calls by dose curve; also: nearly all actives have a fitted effect of over 60% in size
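Compound pre-incubated 30 min at room temperature on GloSensor-loaded HEK293 cells stably carrying hNpr1 and the pGS-40F cGMP biosensor. Stimulation uses hNppA at 0.1 nM final; luminescence is taken at baseline and 20 min post-agonist.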
HEK293 viab: GF-AFC viability counterscreen for inhibitors of alpha-synuclein gene (SNCA) expression | 150,000 tested, 0.12% active | Potency, µM (doses to about 57.1 µM), for the others: at the top dose activity change, negative = cytotoxicity, most hits filed as cytotoxic | AID 1671193, 2021 | HEK-293-SNCA-luc viability, GF-AFC fluorescence, 24 h;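 also: 0% = DMSO-treated cells and -100% = medium-only wells without cells; nearly all actives have a fitted effect of over 30% in size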
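HEK-293-SNCA-luc cells (1500/well) plated 24 h, then exposed 24 h to a dilution series; GF-AFC added 30 min at 37C, fluorescence 405/540 nm; normalised to medium-only and DMSO wells, Hill fit.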
HEK293 tox: Cytotoxic Profiling in HEK 293 Cell Line of Diverse Libraries Using Quantitative High-Throughput Screening. HEK 293 viability, ATP luminescence (CellTiter-Glo), 48-72 h. AID 1345083, 2018. 94,000 tested, 6.6% active. Potency, µM (doses to about 115 µM), inactives show at the highest dose activity change, negative = cytotoxicity, hits mostly inhibitors; also: nearly all actives have a fitted effect of over 60% in size
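HEK 293 cells at 250 cells/well were exposed to compounds by pintool transfer for 48 or 72 hr at 37 degree Celsius, 5% CO2. Viability was read as ATP-coupled luminescence with CellTiter-Glo after 10 min at room temperature.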
NIH3T3 tox: Cytotoxic Profiling in NIH 3T3 Cell Line of Diverse Libraries Using Quantitative High-Throughput Screening; NIH 3T3 viability, CellTiter-Glo ATP luminescence, 48-72 h; Potency, µM (highest dose often 96.7 µM), for the others: at the top dose activity change, negative = cytotoxicity, usual class: inhibitors; 94,000 tested, 4.3% active; also: nearly all actives have a fitted effect of over 55% in size
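Cytotoxicity is measured as loss of cellular ATP: NIH 3T3 cells (400/well) are exposed to compound for 48 or 72 hr at 37 °C, then CellTiter-Glo luminescence is imaged after 10 min at room temperature.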
SNCA expr inhib: Primary qHTS assay for inhibitors of alpha-synuclein gene (SNCA) expression; HEK-293 SNCA-luciferase knock-in, luminescence, 24 h; Potency, µM (doses to about 57.2 µM), inactives show at the highest dose activity change, negative = inhibition, usual class: inhibitors; 140,000 tested, 0.17% active; AID 1671194, 2021;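 also: plate controls were DMSO cells for no effect and cell-free wells for full effect; nearly all actives have a fitted effect of over 45% in size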
* hit, by the source's call; i = inactive; ? = inconclusive; . = not tested or not shown; ! = not confirmed by another sample; [ ] = remark or other dose. Unless noted, calls follow the shape of the dose curve; as a rule, active = well fitted curve in the direction sought with a large enough effect; inconclusive = small, poorly fitted or top-dose-only effect, or another doubt; inactive = no such curve, though single readings can be large; an effect the other way counts as inactive or inconclusive. Unless noted, % is scaled to controls: 0 for no effect and ±100 for the full control effect; potency is read from the fitted curve at half-maximal effect.

SMILES	Luciferase inh	NPR1 antag	HEK293 viab	HEK293 tox	NIH3T3 tox	SNCA expr inhib
O=C(N1CC(N(Cc2ccncc2)CC2CC2)C1)C1(c2ccccc2)CC1	.	.	-5%	-14%	-27%	?
CN1C[C@@H](NS(=O)(=O)c2ccccc2)C[C@H]1c1nc(-c2ccc(F)cc2)no1	?	-22%[70.6 µM]	-15%[87.6 µM]	100µM*	?	56%[87.6 µM]
O=C(c1ccc2nnc(CC3CC3)n2c1)N1CCOCC1	.	.	11%[87.6 µM]	-2%[172 µM]	-8%[138 µM]	-10%[87.6 µM]
O=C(c1cccc(F)c1)N1CCC(n2cc(-c3nc(-c4ccccc4)no3)nn2)CC1	i	?	6%	?	?	5%
COc1ccc(Nc2ccnc(N3CCCC(C(=O)NCc4ccccc4Cl)C3)n2)cc1 (configuration not stated)	.	.	-16%	35µM*	35µM*	-28%
c1ccc(-c2nc3c(c(NCC4OCCc5ccccc54)n2)CCNCC3)nc1 (configuration not stated)	i	4%	-7%	?	79µM*	10%
Cn1ncc2c(C(=O)Nc3cccnc3)cc(-c3ccccc3F)nc21	.	.	.	?	-17%	.
CC(=O)NC1(C)CCN(Cc2cnc(-c3ccccc3OCc3ccccc3)s2)CC1	i	-1%[70.6 µM]	-9%[87.6 µM]	?	?	0%[87.6 µM]
CC(=O)N1CCNc2cc(NCc3ccc(F)cc3)ncc2C1	?	-10%[70.6 µM]	-26%[87.6 µM]	-55%[172 µM]	-43%[138 µM]	18%[87.6 µM]
O=C(C1CCCN(Cc2cccc(-c3cccs3)c2)C1)N1CCN(Cc2ccccc2)CC1 (configuration not stated)	.	.	3%	?	35µM*	-17%
COc1cccc(CN2C[C@@H](F)[C@@H](OCc3nc4ccccc4[nH]3)C2)n1	i	-5%[70.6 µM]	-3%[87.6 µM]	-8%[172 µM]	-23%[174 µM]	6%[87.6 µM]
COc1ccc(C(=O)N2CC(Oc3ccccc3-c3nc(-c4ccccc4)no3)C2)cc1	?	-17%	?	28µM*	32µM*	-31%
COc1ccc2[nH]c(C(=O)N3CCC4(CC3)CC(O)CCO4)cc2c1 (configuration not stated)	i	0%	-9%[12.5 µM]	2%	2%	103%
COc1ccccc1N1CCCc2ncc(C(=O)NCCOc3ccccc3)cc21	i	-4%[70.6 µM]	2%[87.6 µM]	100µM*	89µM*	2%[87.6 µM]
CCNC(=O)N1CCC(c2noc(COCCOC)n2)CC1	i	2%	12%	2%	-3%	1%
O=C(NC1CCN(c2cc(-c3ccc(Cl)cc3)[nH]n2)CC1)c1cccc(F)c1	i	2%	-7%	?	-3%	9%
COc1ccc(NC(=O)c2ccc3c(c2)N(C)C2CCCCCN2C3=O)cc1OC (configuration not stated)	i	-23%	7%[12.5 µM]	?	?	-3%
N#Cc1ccc(CN2CCCC3(C2)NC(=O)c2ccccc2O3)cc1 (configuration not stated)	i	?	-7%[87.6 µM]	89µM*	?	1%[87.6 µM]
COc1ccccc1-c1cccc(CN2CCCC(C(=O)N3CCN(c4ncccn4)CC3)C2)c1 (configuration not stated)	.	.	-3%	16µM*	?	-10%
CC(C)CNC(=O)C1Cn2cccc2C(=O)N1C (configuration not stated)	i	1%	16%	-2%	-16%	-2%
O=C(c1cc2cc(F)ccc2[nH]1)N1CCCC(CO)(Cc2cccc(Cl)c2)C1 (configuration not stated)	?	-19%	-4%	79µM*	?	87%
O=C(c1ccc(Cl)cc1)N1CCC2(CC1)Cc1ccccc1NC2=O	i	2%	?	?	28µM*!	-17%
O=C(NCC1CCCN(C(=O)c2cc(=O)[nH]c(=O)[nH]2)C1)c1cccs1 (configuration not stated)	i	2%	-18%	-7%	-8%	-2%
Cc1cccc(-c2nocc2CCC(=O)NC(C)c2ccc(F)cc2)c1 (configuration not stated)	i	-6%	-22%	?	?	-4%
CC1=C[C@@H](CNC(=O)CC(C)(C)CC(=O)O)[C@H](C(C)C)C[C@H]1Cc1nc2ccc(F)cc2[nH]1	i	3%	-14%	-4%	-1%	-24%
SMILES	Luciferase inh	NPR1 antag	HEK293 viab	HEK293 tox	NIH3T3 tox	SNCA expr inhib
N#Cc1ccc(CN2CCC(c3nc4ccc(F)cc4c(=O)[nH]3)CC2)cc1	.	.	-3%	-29%	-21%	0%
CC(C)(C)C(=O)NCCNC(=O)c1ccc(-c2cccc(C(F)(F)F)c2)cc1	.	.	.	28µM*	?	.
COc1ccc(NC(=O)O[C@@H]2CO[C@H]3[C@@H]2OC[C@@H]3NS(=O)(=O)c2ccc(Cl)cc2)cc1	?	-7%	4%	-19%	?	12%
COc1ccc(-c2ccc3c(c2)C(=O)N2C[C@@H](NS(=O)(=O)c4ccc(F)cc4)C[C@H]2C(=O)N3)c(OC)c1	i	-22%	?	28µM*	?	?
COc1cc(C)c(-c2nc(CN3CCOC(CCN)C3)c(C)o2)cc1C (configuration not stated)	i	1%	-4%	45µM*	?	13%
CN1CCc2c([nH]c3ccccc23)C12CCN(C(=O)c1ccsc1)CC2	i	-5%	1%[12.5 µM]	40µM*	?	31%
COc1cccc(-c2cn3cc(C(=O)NCCCc4ccccc4)nc3s2)c1	.	.	-26%	?	35µM*	?
CC(C(=O)N1CCCN(c2cc(-c3ccc(Cl)cc3)[nH]n2)CC1)c1ccccc1 (configuration not stated)	?	?	?	40µM*	35µM*	-10%
O=C(NC1CCCC1)N1CC(Oc2ccccc2-c2nc(-c3ccccc3)no2)C1	i	-18%	-29%	?	32µM*	?
COc1cccc(-c2ccc(C(=O)NCCNC(=O)c3ccc4c(c3)OCO4)cc2)c1	.	.	.	79µM*	-27%	.
O=C1NCN(Cc2ccc(Cl)cc2)C12CCN(Cc1ccc(F)cc1)CC2	i	-22%	-6%	28µM*	14µM*	?
Cc1csc(NC(=O)C2CC(=O)N(c3n[nH]c4ccccc34)C2)n1 (configuration not stated)	i	-1%	-4%	-19%	-11%	-5%
O=C(C1CCCC1)N1CCCC(n2cc(-c3nc(-c4ccccc4)no3)nn2)C1 (configuration not stated)	?	13µM*	-2%	?	?	78%
C[S+](=O)([O-])N1Cc2ccccc2CC12CN(C(=O)c1ccc(C(F)(F)F)cc1)C2	i	0%	12%	?	?	-12%
